# Hits are enriched below; roughly 1.2% of the tested compounds scored in any of these assays.
# RGS8-Gao reg: modulates binding of RGS8 to human Galphao. P09471. multiplexed bead flow cytometry; actives lie on both sides. response (percent of control binding), % at 10 µM. actives 0.34% (n = 220,000). AID 1423; in the data active = response below about 60% or above about 140%; inactive = in between;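 also: Galphao activated as the GDP aluminium fluoride complex binding bead-coupled RGS8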
# Target sequence (P09471 whole entry, looked up): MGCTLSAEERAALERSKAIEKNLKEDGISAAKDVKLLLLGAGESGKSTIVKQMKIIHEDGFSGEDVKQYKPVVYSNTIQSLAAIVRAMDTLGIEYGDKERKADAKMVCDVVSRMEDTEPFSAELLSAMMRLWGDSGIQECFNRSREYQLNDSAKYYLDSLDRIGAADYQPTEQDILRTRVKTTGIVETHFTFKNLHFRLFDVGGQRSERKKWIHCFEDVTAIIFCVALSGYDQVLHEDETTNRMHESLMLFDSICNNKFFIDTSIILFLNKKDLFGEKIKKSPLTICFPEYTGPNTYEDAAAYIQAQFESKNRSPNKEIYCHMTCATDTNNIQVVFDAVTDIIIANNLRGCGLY
# RGS16-Gao HTS: RGS16-Galphao interaction regulator (human) | O15492+P09471 | bead-based flow cytometry RGS16-Galphao binding, fluorescence; actives lie on both sides | binding response (% of control), % at 10 µM | actives 0.38% (n = 220,000) | AID 1441; call rule not given here;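 also: Galphao activated by GDP with aluminum fluoride before binding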
# Avidin bead fluor: compound fluoresces at 488/530 nm on avidin beads; compound fluorescence 488/530 nm, flow cytometry; hits give high values; fluorescence (KMESF) at 10 µM; AID 1775; actives 0.38% (n = 220,000); in the data active = fluorescence above about 47
# RGS7-Gao: human RGS7-Galphao interaction regulation; P09471; Multiplexed bead flow cytometry, RGS7-Galphao binding; actives lie on both sides; binding response (% of control), % at 10 µM; actives 0.35% (n = 220,000); in the data active = binding response below about 49% or above about 150%; inconclusive = no clear call, values can overlap the other calls; inactive = in between;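 also: fluorescent Galphao held in activated GDP-AlF4 state binding bead-coupled RGS7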
# RGS4-Gao reg: modulates binding of RGS4 to human Galphao; P09471; Multiplexed bead flow cytometry; actives lie on both sides; binding response (% of control), % at 10 µM; actives 0.33% (n = 220,000); in the data active = binding response below about 49% or above about 150%; inactive = in between;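 also: fluorescent Galphao activated with aluminum fluoride binding bead-coupled RGS4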
# GSH bead fluor: compound fluoresces at 488/530 nm on GSH beads; actives 0.25% (n = 190,000); fluorescence (KMESF) at 10 µM; GSH beads flow cytometry, compound fluorescence 488/530 nm; hits give high values; in the data active = fluorescence above about 89;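 also: glutathione beads carrying GST-tagged Bcl family fusion proteins plus one bare bead set; values are compound well signal with DMSO vehicle wells as background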
# * hit, by the source's call; ? = inconclusive; . = no result given; [ ] = remark or other dose.
SMILES,RGS8-Gao reg,RGS16-Gao HTS,Avidin bead fluor,RGS7-Gao,RGS4-Gao reg,GSH bead fluor
Cc1cc(C(C)(C)C)oc1C(=O)Nc1ccc(CC(=O)O)cc1,100,62,4,93,93,239*
O=C(O)c1cc2nc3c(c(C(F)(F)F)n2n1)CCc1ccccc1-3,19*,-6.0*,.,1.4*,-12*,9
CS(=O)(=O)N1CCN(c2ccc([N+](=O)[O-])c(NCc3ccc(Cl)cc3)c2)CC1,102,104,15,101,101,99*
COC(OC)c1ccnc(-c2ccc(OC(=O)c3ccccc3)cc2)n1,90,89,10,?,88,10
O=C(Nc1ccc(Br)cn1)c1cccc2c1-c1ccccc1C2=O,99,95,4,97,98,21
N#C/C(=C/c1ccc(N2CCCCC2)o1)C(=O)Nc1ccc(Cl)cc1,104,135,56*,124,126,52
CN1CCN(c2ccc(Cl)cc2NC(=O)c2nn(-c3ccccc3)c(=O)c3ccccc23)CC1,102,104,12,95,104,92*
CN(C)CCC(O)(c1ccccc1)c1ccccc1,115,141,13,107,105,13
Cc1cccc(C)c1OCCN1C(=O)NC(C)(c2ccccc2)C1=O (stereo unspecified),109,104,6,105,110,12
CCC1(C)NC(=O)N(CC(=O)Nc2sc3c(c2C(N)=O)CCC3)C1=O (stereo unspecified),86,1,3,77,83,222*
O=c1cc2oc3cc(O)c(O)cc3c(-c3ccccc3O)c-2cc1O,87,86,2,?,90,.
O=C1CN(C(=O)c2ccccn2)c2ccccc2N1,101,86,6,97,106,229*
COc1ccc2nc(SCC(=O)Nc3ccccc3C)[nH]c2c1,99,99,64*,110,99,19
COc1ccc(NC(=O)COC(C)=O)cc1Cl,102,100,3,103,104,10
O=C1N/C(=N\c2ccccn2)SC1Cc1ccccc1Cl (stereo unspecified),91,86,5,?,87,.
O=C(Cn1cnc2ccccc21)NCc1ccccc1,101,103,58*,136,105,33
COc1cccc(NC(=S)/C(=C(\[O-])c2ccc([N+](=O)[O-])cc2)[n+]2ccccc2)c1,111,118,22,118,112,22
COc1ccc(CNC(N)=O)cc1OC,102,102,12,103,101,52
CS(=O)(=O)N1CCN(c2cnn(-c3ccccc3)c(=O)c2Cl)CC1,99,109,90*,142,106,62
COc1ccccc1Nc1nc2nonc2[nH]c1=O,103,116,10,104,105,32
Cc1cc(C)c(S(=O)(=O)N2CCN(C(=O)N(C)C)CC2)c(C)c1,104,111,11,103,101,16
Cc1ccc(C2=NN(CCC(=O)NCc3ccc4c(c3)OCO4)C(=O)CC2)cc1,97,119,32,115,115,226*
COC(=O)CCC(=O)NNC(=O)CCCOc1ccc(Cl)cc1Cl,105,102,13,102,100,10
CC1Cc2ccccc2N1C(=O)CSc1nnnn1C (stereo unspecified),94,37,3,102,94,251*
CCOc1ccc2[nH]c(=O)c(C(c3nnnn3C3CCCCC3)N3CCN(CC)CC3)cc2c1 (stereo unspecified),114,172,76*,132,146,54
SMILES,RGS8-Gao reg,RGS16-Gao HTS,Avidin bead fluor,RGS7-Gao,RGS4-Gao reg,GSH bead fluor
CC(Oc1ccccc1)C(=O)OCC(=O)NC(=O)NCc1ccco1 (stereo unspecified),105,122,6,102,106,267*
Cc1cccc(OCc2nnc(SCC(=O)c3ccccc3)o2)c1,98,104,64*,130,105,14
CCOC(=O)c1ccccc1NC(=O)Cn1cnc2c1c(=O)n(C)c(=O)n2C,7.8*,-15*,-3,-8.2*,-24*,11
CCOC(=O)c1ccccc1NC(=O)CSc1nc2c(c(=O)n(C)c(=O)n2C)n1C,100,101,13,100,100,25
Cc1ccc(Nc2nnc(SCC(=O)NCc3ccco3)s2)cc1,102,97,7,94,95,259*
Nc1cc(=O)[nH]c(SCc2ccc(Cl)cc2)n1,103,104,50*,110,105,19
CCOC(=O)C1(Cc2cccc(F)c2)CCN(C(=O)COC)CC1,98,99,6,?,104,.
O=[N+]([O-])c1ccc(-c2cn3c(n2)CCC3)cc1,100,100,8,?,98,.
